Screening results from PubChem.
Hits are enriched below; roughly 7% of the tested compounds scored in any of these assays.
KLK7 zymogen act – activators of human kallikrein-7 zymogen; P49862; activation, % at 7 µM; purified proKLK7, EDANS-DABCYL substrate fluorescence; 100% is mature enzyme control, 0% vehicle; hit rate 0.9% among 370,000;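 active means activation above the mean of all tested compounds plus 3 SD, computed per campaign excluding outliers beyond control limits, cut at about 13% in these data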
AHR activator – activators of human aryl hydrocarbon receptor; AHR-responsive luciferase reporter cells, luminescence; activation, % at 5 µM; AID 2796; hit rate 2.5% among 320,000; P35869; in the data active means activation above about 47%;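 further: 0% = vehicle wells and 100% = reference agonist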
ADAM10 inh – ADAM10 inhibition, QFRET primary screen. recombinant ADAM10, EDANS/DABCYL FRET peptide cleavage, 3 h. inhibition, % at 7 µM. hit rate 0.62% among 370,000;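 active means inhibition above a per-campaign cutoff equal to the mean of compounds falling between control-based bounds plus 3 SD, cut at about 20% in these data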;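 further: 0% = DMSO wells while the 100% control is not disclosed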
Target sequence (O14672 214-748 limits assumed): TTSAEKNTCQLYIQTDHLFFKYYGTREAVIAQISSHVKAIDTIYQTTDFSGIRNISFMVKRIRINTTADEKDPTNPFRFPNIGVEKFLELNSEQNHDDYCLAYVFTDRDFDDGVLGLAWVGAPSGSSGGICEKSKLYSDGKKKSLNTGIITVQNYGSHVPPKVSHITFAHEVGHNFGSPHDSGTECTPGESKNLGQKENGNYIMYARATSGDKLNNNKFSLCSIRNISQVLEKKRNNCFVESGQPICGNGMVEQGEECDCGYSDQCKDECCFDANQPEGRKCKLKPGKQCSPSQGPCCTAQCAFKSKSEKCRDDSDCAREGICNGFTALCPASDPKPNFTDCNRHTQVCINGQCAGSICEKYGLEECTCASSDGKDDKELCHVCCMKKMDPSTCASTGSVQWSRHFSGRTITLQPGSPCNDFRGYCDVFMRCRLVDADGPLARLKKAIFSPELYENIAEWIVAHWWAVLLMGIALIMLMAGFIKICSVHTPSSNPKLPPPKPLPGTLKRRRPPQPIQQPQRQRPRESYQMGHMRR
NR3A LBD binder – modulates the human NR3A ligand-binding domain | NR3A LBD differential scanning fluorimetry, Tm shift; 0% = protein alone, 100% = glycine-bound protein | Tm shift relative to glycine control, % at 25 µM | hit rate 2.5% among 340,000;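 active means melting temperature shift of at least 10% of the positive control shift, at one fixed dose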
ADAM17 inh – inhibitors of human ADAM17; AID 720648; inhibition, % at 6.95 µM; recombinant ADAM17, EDANS/DABCYL FRET peptide cleavage; P78536; hit rate 0.83% among 370,000;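 active means inhibition above the mean of compounds lying between control limits plus 3 SD, set per campaign, cut at about 8.5% in these data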;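 further: 0% = DMSO-only wells as the low control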
rCAG RNA binder – molecules binding r(CAG) RNA repeats; r(CAG) RNA repeat, TO-PRO-1 dye displacement fluorescence; inhibition, % at 3 µM; hit rate 1.3% among 370,000; AID 651821;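 active means inhibition above the plate cutoff, the mean of all test compounds on that plate plus 3 SD, cut at about 35% in these data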;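 further: 0% = DMSO alone and 100% = 100 µM mitoxantrone as full dye displacement; higher means more dye released from RNA so lower well fluorescence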
AHR act cf – human AHR activation, confirmation; shares compounds with AHR activator; human cells, AHR-responsive luciferase reporter, luminescence; activation, % at 9 µM; hit rate 87% among 2,300; in the data active means activation above about 49%;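 further: HepG2 hepatoma cells carrying a DRE-driven firefly luciferase reporter; 0% = vehicle wells and 100% = reference agonist wells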
PXR act counter – counter-screen for AHR activators: human PXR activators; activation, % at 11.6 µM; hit rate 88% among 2,300; cell-based PXR reporter, luciferase luminescence; shares compounds with AHR activator; AID 434939; in the data active means activation above about 11%;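 further: human hepatoma DPX-2 cells expressing full-length human PXR; 0% = DMSO and 100% = reference agonist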
The depositor's hits bear a star; nt = not tested or not shown.

SMILES | KLK7 zymogen act | AHR activator | ADAM10 inh | NR3A LBD binder | ADAM17 inh | rCAG RNA binder | AHR act cf | PXR act counter
C=CCN1[C@H](Cc2ccccc2)COc2cc(N3CCSCC3)ccc2S1(=O)=O | 0.0 | nt | 6.8 | nt | -0.4 | 4.1 | nt | nt
O=C(c1ccccn1)N1N=C2/C(=C/c3ccc(F)cc3)CCCC2C1c1ccc(F)cc1 (stereo not given) | 0.3 | 93.9* | 4.3 | -0.1 | -0.6 | -1.9 | 95.0* | 49.0*
Cc1ccccc1NC(=O)N(C)[C@H]1C[C@H]2c3[nH]c4c(-c5ccc6c(c5)OCO6)cccc4c3CCN2C[C@H]1[C@H](C)O | -0.1 | nt | -16.1 | nt | -3.3 | 14.0 | nt | nt
Cc1cc(NC(=O)COc2cc(F)cc(F)c2)n(-c2ccccc2)n1 | 0.6 | nt | -6.6 | nt | -4.6 | 1.3 | nt | nt
Cn1cc(/C=C2\SC(=O)N(c3ccccc3)C2=O)c2ccccc21 | 1.7 | 98.5* | 4.4 | 2.2 | -2.6 | 0.7 | 69.0* | 19.9*
O=C1Nc2ccc(C(F)(F)F)cc2N2CCCC12 (stereo not given) | nt | 8.5 | nt | nt | nt | nt | nt | nt
Cc1ccc(-c2nc3cccnc3s2)cc1NS(=O)(=O)c1ccc2c(c1)CCCC2 | -9.2 | 92.9* | -42.5 | -8.0 | -7.6 | 19.3 | 56.5* | 154.3*
Oc1c(C=Nc2ccccc2)sc(=S)n1Cc1ccccc1 | 0.5 | 22.8 | 0.1 | -6.2 | 2.6 | 2.6 | nt | nt
Cc1ccc(Nc2nc(-c3ccc(C)cc3)c(CC(=O)O)s2)cc1 | -0.4 | 85.1* | -13.5 | -3.7 | -3.3 | 16.3 | 8.8 | 8.0
C#CCn1c(O)c(N=NC(=O)CNC(=O)c2cccnc2)c2ccccc21 | 0.1 | 92.5* | 11.7 | -0.9 | 0.4 | 3.4 | 106.2* | 24.5*
CCOc1ccc(-n2c(SCC(=O)c3ccc4ccccc4c3)nnc2-c2ccc(OC)cc2)cc1 | -0.5 | nt | 4.3 | nt | 1.6 | 10.6 | nt | nt
O=C(O)CC(NC(=O)c1cccc(F)c1)c1ccc(OC2CCCC2)cc1 (stereo not given) | 0.0 | -0.3 | -13.1 | 1.3 | -2.8 | 9.5 | nt | nt
CCOC(=O)c1sc(Nc2nc3c(OC)cccc3s2)cc1C | -4.0 | 107.7* | -95.7 | 22.1* | -53.7 | 16.1 | 88.1* | 60.9*
CCOC(=O)c1ccc(NC(=O)c2nc[nH]c2C(=O)N(CC)CC)cc1 | -0.5 | 29.6 | -0.2 | 1.4 | -1.0 | -1.4 | nt | nt
C[C@@H]1COc2cc(F)ccc2S(=O)(=O)N1C | 0.2 | nt | 2.2 | nt | -3.1 | 0.1 | nt | nt
Cc1ccccc1/C=C1\Oc2ccccc2C1=O | -1.1 | 98.8* | -7.9 | 2.4 | -7.2 | 0.4 | 92.3* | 98.0*
CCc1cc2cc(OC)ccc2nc1SCC(=O)NNC(=O)c1ccco1 | -0.5 | 82.2* | 2.0 | -0.7 | 2.0 | 4.2 | 16.1 | 14.3*
Cn1c(-c2ccc(Cl)cc2)ccc(C#N)c1=O | -0.2 | 99.7* | -11.5 | 0.5 | -1.8 | 0.0 | 103.7* | 13.7*
CCCC(C)C(=O)NC1CCCCN(Cc2ccc(C)cc2)C1=O (stereo not given) | 0.3 | nt | -5.5 | nt | -4.7 | 0.0 | nt | nt
NC(=O)c1c(NC(=O)c2ccc(F)cc2)sc2c1CCC2 | 1.5 | 173.7* | -19.8 | -1.2 | -8.2 | 19.4 | 100.1* | 37.1*
Cc1cc(/C=N/NC(=O)c2cccs2)c(C)n1-c1cnccn1 | 0.3 | 109.8* | 7.7 | -0.4 | -2.6 | 2.4 | 117.8* | 21.3*
C=CCN(CC#Cc1ccccn1)Cc1ccc(OC)cc1OC | 0.4 | nt | -10.7 | nt | -2.5 | 0.5 | nt | nt
NC(=O)CSc1ncc(-c2ccc([N+](=O)[O-])cc2)[nH]1 | -0.1 | 2.1 | 4.4 | -0.3 | 1.8 | -1.0 | nt | nt
COc1ccc(Nc2nccc(-c3cccc(N)c3)n2)cc1 | 0.2 | 132.2* | -0.7 | 5.6 | -1.9 | -0.6 | 54.5* | 30.4*
COc1cc2c(cc1OC)C(c1c(-c3c(Cl)cccc3Cl)noc1C)=NCC2 | 8.6 | nt | -58.0 | nt | -21.9 | -1.2 | nt | nt
SMILES | KLK7 zymogen act | AHR activator | ADAM10 inh | NR3A LBD binder | ADAM17 inh | rCAG RNA binder | AHR act cf | PXR act counter
COC(=O)c1sccc1NC(=O)c1ccc(C(C)C)cc1 | -0.5 | 95.4* | -1.1 | 1.9 | -0.9 | -2.4 | 96.9* | 14.8*
NC(=O)c1c(NC(=O)c2cc3ccccc3o2)sc2c1CCC2 | 0.2 | 85.5* | -13.5 | 0.7 | -6.0 | 8.0 | 48.3* | 6.8
O=C(NC1CC1c1ccccc1)N1CCC(c2nc3ccc(Cl)cc3[nH]2)CC1 (stereo not given) | -0.4 | nt | -17.5 | nt | -0.7 | 3.5 | nt | nt
O=C(CSCCO)Nc1cccc(C(F)(F)F)c1 | -0.1 | -3.1 | -4.8 | 1.1 | -3.2 | -2.0 | nt | nt
C=CCNC(=S)N/N=C/c1cn(C)c2ccccc12 | -1.0 | 95.4* | 0.3 | 2.8 | -2.9 | 7.2 | 74.5* | 166.7*
CCOc1ccc(NC(=S)Nc2ccc(OCc3ccccc3)cc2)cc1 | -0.4 | 2.1 | 7.1 | 8.0 | -2.5 | -0.2 | nt | nt
O=S(=O)(NNc1ncc(C(F)(F)F)cc1Cl)c1ccc(F)cc1F | 0.1 | 113.8* | 3.5 | 3.8 | 5.4 | 3.1 | 103.2* | nt
COc1ccccc1C(=O)NC(=O)CSc1nnc(N)s1 | -1.1 | 1.2 | -14.4 | -0.3 | -6.4 | 10.4 | nt | nt
CCCNC(=O)C[C@H]1CC[C@@H]2[C@H](COC[C@@H](O)CN2C(=O)c2ccccn2)O1 | -0.2 | nt | 0.7 | nt | 0.1 | 4.9 | nt | nt
CCCC(=O)Nc1nn(C)c2nc3cc(C)ccc3cc12 | nt | 84.8* | nt | nt | nt | nt | 53.0* | nt
Cn1nccc1C(=O)Nc1ccc2c(c1)OCO2 | 0.2 | 103.9* | 12.7 | -0.4 | -5.7 | 3.4 | 60.1* | 18.5*
C=CCNC(=S)N/N=C/c1ccc(-c2ccc(Br)cc2)o1 | -14.8 | 80.6* | -55.7 | 16.5* | -20.8 | 9.2 | 132.3* | 18.9*
CCn1c(CNc2ccc(Cl)cc2)nnc1SCC#N | 0.2 | 120.3* | 3.2 | 0.3 | -1.3 | 0.2 | 99.8* | 47.5*
Cc1ccc2nc3c(cc2c1)c(NC(=O)c1cccnc1)nn3C | 1.0 | 106.7* | -37.2 | -4.1 | -15.2 | 4.4 | 118.0* | 24.9*
CN(C)C(/C=C/Nc1ccc(F)cc1)=C(C#N)C#N | -0.1 | 44.9 | 4.9 | -1.1 | -1.2 | 2.3 | nt | nt
COc1ccc(Nc2nccc(-c3ccc(C#N)cc3)n2)cc1 | 0.2 | 80.3* | 2.3 | -1.0 | -0.5 | 3.1 | 54.2* | 16.0*
O=C(N/N=C/c1ccsc1)c1c[nH]c2ccccc12 | -0.1 | 127.8* | -5.6 | 31.1* | -3.9 | 1.8 | 114.8* | 21.9*
